Assay outcomes as filed in PubChem.
PLK1 inh: blocks human PLK1 kinase activity | P53350 | recombinant PLK1 kinase, TR-FRET peptide phosphorylation | inhibition, % at 10 µM | actives 0.53% (n = 97,000) | AID 619;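 active = inhibition of 50% or more in the single-concentration screen; inactive = inhibition below 50%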;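 note: 0% = DMSO max control and 100% = H-89 dihydrochloride min control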
Target sequence (P53350 whole entry, looked up): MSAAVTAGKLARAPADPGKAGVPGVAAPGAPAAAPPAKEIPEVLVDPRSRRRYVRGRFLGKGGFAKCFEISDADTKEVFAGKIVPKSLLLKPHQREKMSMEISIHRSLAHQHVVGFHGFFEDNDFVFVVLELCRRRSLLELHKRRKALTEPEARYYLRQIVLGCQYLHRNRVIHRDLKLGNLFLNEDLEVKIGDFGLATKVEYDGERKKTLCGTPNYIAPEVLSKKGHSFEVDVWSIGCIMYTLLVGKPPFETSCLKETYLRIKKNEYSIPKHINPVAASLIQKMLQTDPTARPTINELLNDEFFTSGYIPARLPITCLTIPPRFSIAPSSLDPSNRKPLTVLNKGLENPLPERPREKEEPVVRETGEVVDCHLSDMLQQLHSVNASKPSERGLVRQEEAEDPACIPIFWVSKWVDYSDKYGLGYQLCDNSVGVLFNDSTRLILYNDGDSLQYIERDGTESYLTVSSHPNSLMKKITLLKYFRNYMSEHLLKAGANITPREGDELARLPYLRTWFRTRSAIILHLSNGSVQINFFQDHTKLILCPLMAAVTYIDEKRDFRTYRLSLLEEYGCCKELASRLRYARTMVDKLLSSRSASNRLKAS
Smad3 FoxH1 inh: inhibitors of human Smad3 transcription factor binding | TR-FRET Smad3/Dy647-FoxH1 peptide binding, europium anti-His | actives 0.29% (n = 88,000) | AID 630 | P84022 | inhibition, % at 25 µM;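 active = compounds that reduce the energy-transfer binding signal between the protein and its labelled peptide by more than half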;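 note: 0% = Smad3 plus labelled peptide maximal FRET and 100% = peptide-only background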
PLK1 PBD inh: inhibitors of human Plk1 polo box domain binding; inhibition, %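 (tested at about 20 µM)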; P53350; actives 0.13% (n = 97,000); AID 693; Plk1 PBD phosphopeptide binding, fluorescence polarization; in the data active = inhibition above about 34%, passing the limit was not always enough
ERb SRC1 inh: blocks coactivator binding to human estrogen receptor beta. Q92731. TR-FRET ER-beta LBD / SRC1-Cy5 peptide binding; receptor agonist-loaded with 1 µM estradiol. inhibition, % at 25.6 µM. actives 1.3% (n = 86,000). AID 633;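 active = compounds whose percent inhibition of the receptor-coactivator binding signal exceeds about 50% in the single-dose screen, limit read from the data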;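 note: 0% = receptor plus peptide wells without compound and 100% = peptide-only wells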
ERa SRC1 inh: ER-alpha (human) coactivator binding inhibition. P03372. TR-FRET ER-alpha LBD / SRC-1 peptide, estradiol-bound. inhibition, % at 25.6 µM. actives 1.7% (n = 86,000). AID 629; in the data active = inhibition above about 50%;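 note: 0% = receptor plus peptide control and 100% = peptide only without receptor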
ERa coact pot: enhances coactivator binding to human estrogen receptor alpha; P03372; actives 1.3% (n = 86,000); coactivator binding (% of control), % at 25.6 µM; AID 639; TR-FRET ERalpha-LBD/SRC-Cy5 coactivator binding, 2 h; 100 = basal binding, no effect; in the data active = activity above about 200%;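 note: binding measured in presence of low estradiol as agonist stimulus; 0% = peptide alone without receptor and 100% = receptor with peptide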
Numbers without * were called inactive; [ ] = another dose, or the depositor's remark. An excerpt weighted towards active compounds, which were near 3.3% of everything screened.

`O=S(=O)(O)c1ccc(-c2nnc(-c3ccccn3)nc2-c2ccc(S(=O)(=O)O)o2)o1` gave Smad3 FoxH1 inh 1.
CN(C(=O)COC(=O)C1c2ccccc2Oc2ccccc21)C1CCS(=O)(=O)C1 (stereo not given) was read as PLK1 inh -1, Smad3 FoxH1 inh -3, PLK1 PBD inh -13, ERb SRC1 inh -3, ERa SRC1 inh -4 and ERa coact pot 129.
`CCOC(=O)c1ccc(NC(=O)c2c(O)c3ccccc3n(C)c2=O)cc1` gave Smad3 FoxH1 inh 8, ERb SRC1 inh 43, ERa SRC1 inh 63* and ERa coact pot 169.
c1ccc2c(CSCc3cccc4ccccc34)cccc2c1 was read as Smad3 FoxH1 inh 10.
`NC(=O)c1c(NC(=O)c2cccs2)sc2c1CCCCCC2` gave Smad3 FoxH1 inh 11, ERb SRC1 inh 33, ERa SRC1 inh 60* and ERa coact pot 144.
For CSc1snc(SCC(N)=O)c1C#N the results were PLK1 inh -8, Smad3 FoxH1 inh -3, PLK1 PBD inh 23, ERb SRC1 inh -11, ERa SRC1 inh -22 and ERa coact pot 89.
COC(=O)c1sccc1NC(=O)c1cc(OC)cc(OC)c1 was read as PLK1 inh -118, Smad3 FoxH1 inh -5, PLK1 PBD inh -2, ERb SRC1 inh 28, ERa SRC1 inh 26 and ERa coact pot 440*[fluorescence artefact?].
`Cc1cc2cc3c(cc2nc1SCC(=O)OC(C)C)OCO3` gave PLK1 inh -7 and PLK1 PBD inh -19.
Screening O=C(O)[C@@H]1[C@H](C(=O)NCc2cccnc2)[C@@H]2C=C[C@H]1O2 returned Smad3 FoxH1 inh 7.
Screening C[C@H]1[C@H](C)OC(=O)C[C@H](O)C[C@H](O)C[C@H](O)CC[C@H](O)[C@H](O)CC(=O)C[C@H](O)[C@H](C(=O)O)[C@H](O)C[C@H](O[C@H]2O[C@@H](C)[C@H](O)[C@@H](N)[C@@H]2O)C=CC=CC=CC=CCCC=CC=C[C@@](C)(O)[C@H]1O returned Smad3 FoxH1 inh 4.
N#C/C(=C(/O)COC(=O)CCCNC(=O)c1ccc(Cl)cc1)c1nc2ccccc2[nH]1 was read as PLK1 inh -6, Smad3 FoxH1 inh -3, PLK1 PBD inh -8, ERb SRC1 inh 40, ERa SRC1 inh 52*[fluorescence artefact?] and ERa coact pot 66.
For O=C(CSc1nc2ccccc2o1)NC(=O)NCc1ccco1 the results were PLK1 inh -5, Smad3 FoxH1 inh 5, PLK1 PBD inh -1, ERb SRC1 inh 32, ERa SRC1 inh 30 and ERa coact pot 96.
`Cc1ccc(S(=O)(=O)Cc2ccc(C(=O)N3CCN(Cc4ccccc4)CC3)o2)cc1` gave Smad3 FoxH1 inh 2, ERb SRC1 inh 58*, ERa SRC1 inh 61*[fluorescence artefact?] and ERa coact pot 85.
`Cc1ccc2oc(=O)c3cc(C(=O)N4CCN(C(=O)c5ccco5)CC4)sc3c2c1` gave Smad3 FoxH1 inh 4, ERb SRC1 inh -21, ERa SRC1 inh 3 and ERa coact pot 97.
`COCCn1c(-c2ccc(-c3ccccc3Cl)o2)nc2c1c(=O)[nH]c(=O)n2CC(C)C` gave PLK1 inh -47, Smad3 FoxH1 inh 17, PLK1 PBD inh -21, ERb SRC1 inh 9, ERa SRC1 inh 8 and ERa coact pot 208*.
For O=C1c2cccc3cccc(c23)C(=O)N1c1ccc2ncccc2c1 the results were PLK1 inh -11, Smad3 FoxH1 inh 4, PLK1 PBD inh -8, ERb SRC1 inh 23, ERa SRC1 inh 71*[fluorescence artefact?] and ERa coact pot 172.
CCCCn1c(SCc2ccc(C(=O)OC)o2)nc2cc(S(N)(=O)=O)ccc21 was read as PLK1 inh -4, Smad3 FoxH1 inh 8, PLK1 PBD inh 20, ERb SRC1 inh 10, ERa SRC1 inh 8 and ERa coact pot 93.
`CC(C)=C[C@H]1[C@H](C(=O)Oc2ccccc2C(C)C)C1(C)C` gave Smad3 FoxH1 inh -19.
Cc1nn(Cc2ccc(Cl)c(Cl)c2)c(C)c1NC(=O)c1cc(-c2ccc3c(c2)OCO3)on1 was read as PLK1 inh -3, Smad3 FoxH1 inh -10, PLK1 PBD inh -7, ERb SRC1 inh -20, ERa SRC1 inh 36 and ERa coact pot 94.
For NC(N)=NCCCC(=O)O the results were Smad3 FoxH1 inh -18.
`Cn1c(C(=O)N2CCN(c3ccccc3F)CC2)cc2c(=O)n(C)c3ccccc3c21` gave Smad3 FoxH1 inh -3, ERb SRC1 inh -4, ERa SRC1 inh -6 and ERa coact pot 97.
`Cc1nn(C)c(Oc2ccccc2)c1CCNS(=O)(=O)c1ccccc1` gave PLK1 inh -17 and PLK1 PBD inh -11.
Screening N#Cc1nc(-c2cccs2)oc1NCCCN1CCOCC1 returned PLK1 inh -17, Smad3 FoxH1 inh 13, PLK1 PBD inh -2, ERb SRC1 inh -8, ERa SRC1 inh -6 and ERa coact pot 121.
`COc1ccc(CC(=O)OCC(=O)Nc2ncc(Cl)cc2Cl)cc1` gave PLK1 inh -4, Smad3 FoxH1 inh -2, PLK1 PBD inh -2, ERb SRC1 inh 43, ERa SRC1 inh 52*[fluorescence artefact?] and ERa coact pot 53.
For O=C(CCCCCn1c(SCc2ccncc2)nc2ccccc2c1=O)NCc1ccco1 the results were PLK1 inh -16, Smad3 FoxH1 inh 4, PLK1 PBD inh -15, ERb SRC1 inh 44, ERa SRC1 inh 57*[fluorescence artefact?] and ERa coact pot 108.
`O=C(Nc1sc2c(c1C(=O)O)CCC2)c1ccccc1` gave PLK1 inh 0, Smad3 FoxH1 inh 6, PLK1 PBD inh 19, ERb SRC1 inh 76*, ERa SRC1 inh 79*[fluorescence artefact?] and ERa coact pot 25.
For O=C(NCCc1ccccc1)c1ccc2nc(-c3ccco3)c(-c3ccco3)nc2c1 the results were PLK1 inh 2, Smad3 FoxH1 inh 16, PLK1 PBD inh -12, ERb SRC1 inh 88*[fluorescence artefact?], ERa SRC1 inh 86*[fluorescence artefact?] and ERa coact pot 27.
For CCc1ccc(Cn2nnc(C(=O)Nc3ccc(OC)cc3OC)c2N)cc1 the results were PLK1 inh -14, Smad3 FoxH1 inh 9, PLK1 PBD inh 5, ERb SRC1 inh -3, ERa SRC1 inh 10 and ERa coact pot 123.
Screening NC1=NC2(CCCCCC2)n2c(nc3ccccc32)N1 returned PLK1 inh -2, Smad3 FoxH1 inh -6, PLK1 PBD inh 13, ERb SRC1 inh -6, ERa SRC1 inh 65*[fluorescence artefact?] and ERa coact pot 26.
Cc1nnc(SCC(=O)NCc2ccco2)n1-c1ccccc1 was read as PLK1 inh -10, Smad3 FoxH1 inh -11, PLK1 PBD inh -14, ERb SRC1 inh 6, ERa SRC1 inh 4 and ERa coact pot 111.
`O=C(Nc1ccccc1NC(=O)c1ccco1)c1ccco1` gave PLK1 inh -11, Smad3 FoxH1 inh 1, PLK1 PBD inh 2, ERb SRC1 inh -11, ERa SRC1 inh -4 and ERa coact pot 92.
